In the library only some 8.1% were active in any assay of this set; here they are far more common.
ClpP mod: qHTS Assay for Activators of ClpP. Potency, µM (series often up to 57.5 µM), for the others: top-dose activity change, negative = active. purified B. subtilis ClpP, FRET peptide cleavage, 20 min. ATP-dependent Clp protease proteolytic subunit (Bacillus subtilis (strain 168)), P80244. 340,000 compounds, 1.9% hits; active means well fitted falling curve with a large enough effect; inconclusive means small, poorly fitted or top-dose-only effect; inactive means no such curve, though single readings can be large or run the other way; further: the source files actives as falling curves though it sought activators and does not explain the sign; nearly all actives have a fitted effect of over 65% in size
Target sequence (P80244 whole entry, looked up): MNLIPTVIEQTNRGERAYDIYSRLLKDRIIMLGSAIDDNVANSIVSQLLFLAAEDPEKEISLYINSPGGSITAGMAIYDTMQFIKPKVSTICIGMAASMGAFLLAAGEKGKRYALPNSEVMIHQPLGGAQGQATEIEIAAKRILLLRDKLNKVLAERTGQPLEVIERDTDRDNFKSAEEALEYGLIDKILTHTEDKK
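Purified B. subtilis ClpP, 10 microg/mL final in Tris/HCl pH8 with KCl, BSA, glycerol and Tween-20, cleaved an Abz/nitrotyrosine-quenched decapeptide. Fluorescence (ex 320, em 430) was read at 0 and 20 min at room temperature. Delta was normalized to 5.8 microM ADEP and DMSO/no-enzyme controls.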
PINK1 modulator: A Quantitative High throughput Screen to Identify Chemical Modulators of PINK1 Expression. AID 624263, 2012. Potency, µM (doses to about 76.6 µM), for inactives: top-dose activation (PINK1 increase), most hits filed as activators. PINK1 immunofluorescence, high-content cytometry, 24 h. 410,000 compounds, 0.2% hits; active means well fitted activation curve with a large enough effect; inconclusive means small, poorly fitted or top-dose-only effect; cell line not stated here; further: % of control where 0% means no effect; nearly all actives have a fitted effect of over 65% in size
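Cells are seeded, rested 12 hours, then given compound at five concentrations or DMSO for 24 hours. After fixation, blocking and antibody staining, PINK1 amount and mitochondrial localization are scored; CCCP serves as control.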
RORgamma inh: qHTS for inhibitors of ROR gamma transcriptional activity | Nuclear receptor ROR-gamma (Mus musculus), P51450 | Drosophila S2 Gal4-RORgamma UAS-luciferase reporter, 20 h | Potency, µM (top dose mostly 53.6 µM), without a hit: at the top dose activity change, negative = inhibition, most hits filed as inhibitors | 310,000 compounds, 5.4% hits; further: on the % scale 0 is the no-effect control and ±100 the full control effect; nearly all actives have a fitted effect of over 60% in size
Target sequence (P51450 whole entry, looked up, the tested form may be a part): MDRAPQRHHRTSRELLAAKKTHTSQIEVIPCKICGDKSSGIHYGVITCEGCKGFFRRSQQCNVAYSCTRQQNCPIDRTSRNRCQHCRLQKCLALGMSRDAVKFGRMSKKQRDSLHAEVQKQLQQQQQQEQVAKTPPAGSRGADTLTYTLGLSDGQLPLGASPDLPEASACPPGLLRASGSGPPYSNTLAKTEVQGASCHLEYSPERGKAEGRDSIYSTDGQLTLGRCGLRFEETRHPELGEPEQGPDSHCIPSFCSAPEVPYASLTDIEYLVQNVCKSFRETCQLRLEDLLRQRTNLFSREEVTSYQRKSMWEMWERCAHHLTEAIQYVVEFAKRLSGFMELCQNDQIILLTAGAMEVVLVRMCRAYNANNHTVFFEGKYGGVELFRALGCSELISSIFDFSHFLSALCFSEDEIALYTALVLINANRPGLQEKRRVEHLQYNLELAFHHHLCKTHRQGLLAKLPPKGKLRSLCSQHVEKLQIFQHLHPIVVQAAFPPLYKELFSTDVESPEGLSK
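Read-out: Photinus luciferase luminescence; inhibitors lower reporter signal. Insect Schneider cells with Gal4-ROR gamma fusion under metallothionein promoter, UAS reporter; 700 uM final copper sulfate induction, 20 hr, ambient temperature.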
Gal4-VP16 FLuc: VP16 counterscreen qHTS for inhibitors of ROR gamma transcriptional activity. 310,000 compounds, 3.5% hits. Potency, µM (titrated, usually from 53.6 µM), inactives show top-dose activity, negative = inhibition, usual class: inhibitors. Drosophila S2 Gal4-VP16 UAS-luciferase, luminescence, 20 h;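 further: Gal4-VP16 expression switched on by copper sulfate through the metallothionein promoter; on the % scale 0 is the no-effect control and ±100 the full control effect; nearly all actives have a fitted effect of over 50% in size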
Sfp inh: qHTS Assay for Inhibitors of Bacillus subtilis Sfp phosphopantetheinyl transferase (PPTase). Biochemical Sfp PPTase activity, qHTS. Potency, µM, without a hit: largest response in the series, negative = inhibition, usual class: inhibitors. 310,000 compounds, 3.5% hits;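 further: the enzyme is Sfp with the accession as filed and its product quenches rhodamine fluorescence; 0% = enzyme reaction without inhibitor and -100% = no enzyme wells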
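Reaction rates are the 30-min fluorescence difference (ex 525, em 598 nm) in wells containing 15 nM Sfp, 5 uM rhodamine-CoA and 12.5 uM BHQ-2-YbbR at pH 7.6 with 10 mM MgCl2.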
Epigenetic derep: Quantitative High-Throughput Screen for Regulators of Epigenetic Control; 280,000 compounds, 0.2% hits; Potency, µM (titrated, usually from 53.9 µM), for the others: at the top dose GFP activation, actives largely listed as activators; murine LDR cells, GFP reporter derepression, 30 h; AID 1865, 2009; further: % of control where 0% means no effect; nearly all actives have a fitted effect of over 60% in size
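Readout is the number of GFP-expressing murine LDR cells, counted by cytometry following washing. Cells were treated with compound for 30 h at 37 C; the stably integrated CMV-GFP locus is normally silent.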
Numbers without * were called inactive; u = inconclusive; x = no result given; [ ] = another dose, or the depositor's remark. Unless noted, the call rests on the fitted dose curve; in most records, active means well fitted curve in the direction sought with a large enough effect; inconclusive means small, poorly fitted or top-dose-only effect, or another doubt; inactive means no such curve, though single readings can be large; an effect the other way counts as inactive or inconclusive. Potency means the concentration at half of the fitted maximal effect.

SMILES	ClpP mod	PINK1 modulator	RORgamma inh	Gal4-VP16 FLuc	Sfp inh	Epigenetic derep
CCOCCCNc1ncnc2c1[nH]c1ccccc12	15.8µM*	1.1%	14.7%	u	0.9%	1.1%
Clc1ccccc1Nc1c2c(nc3ncnn13)CCC2	0.0%	-6.2%[38.3 µM]	10µM*	u	2.7%	-0.9%
S=c1[nH]nc2nnc3ccccc3n12	x	1.1%	8.1%	10.8%	56.2µM*	1.1%
COCCn1c(SCC(=O)Nc2ccc(C(F)(F)F)cc2)nc2c([nH]c3ccccc32)c1=O	-2.7%	-0.6%	x	x	x	1.4%
Cc1ccccc1NC(=O)CN1CCN(C)CC1	-0.9%	1.8%	-16.1%	-2.7%	u	x
CCCc1cc(C(=O)NNC(=S)NC2CCCCC2)cs1	-0.3%	-1.4%	3.55µM*	u	29.1%	x
COC(=O)c1[nH]c2cc(C)ccc2c1NC(=O)CN1CCN(C(=O)c2ccco2)CC1	-28.5%	x	4.4%	11.0%	50.1µM*	0.8%
O=C(NC(c1cccnc1)C(F)(F)F)c1cnn(-c2nccc(-c3cccs3)n2)c1C1CC1 (stereo not drawn)	x	2.2%	x	x	x	x
Cc1cccc(NC(=S)N2CCN(Cc3ccccc3)CC2)c1C	3.1%	1.1%	8.91µM*	u	17.1%	-0.9%
COC1=C(C(=O)c2ccccc2)C(=O)C2(CC=C(C)C)C[C@H](C(=O)OCC(F)(F)F)C(C)(C)[C@@]1(CC=C(C)C)C2=O (tested in a mixture with another compound)	x	x	2.9%	-17.7%	0.9%	0.0%
Nc1ccc(N=Nc2ccccc2)c(N)c1	x	x	-2.1%	3.5%	x	x
O=c1oc(-c2cccs2)nc2ccc(Br)cc12	28.2µM*	u	-4.8%	3.2%	22.3%	0.7%
CN(Cc1ccccc1)S(=O)(=O)c1ccc2c(c1)n(C)c(=O)c(=O)n2C	-3.4%	0.4%	-10.5%	2.0%	27.8%	5.7%
Cn1c(=O)c2c(nc(SCC(=O)N3CCc4ccccc4C3)n2C)n(C)c1=O	-0.6%	2.3%[38.3 µM]	-0.1%	-3.5%	20.4%	2.9%
COc1ccc(CNC(=O)Cn2ncn3c(cc4ccccc43)c2=O)cc1	x	4.1%	0.4%	2.3%	-18.2%	0.1%
CCCCN1C(=O)CN(C2CCCCCC2)C(=O)C1c1ccc(OCCC)c(OC)c1 (stereo not drawn)	0.4%	-0.1%	x	x	x	2.0%
O=C(Nc1nnc(-c2ccco2)o1)C1CCCCC1	-2.1%	1.5%	u	u	-1.9%	1.7%
CC(=O)Oc1ccc(C(=O)NCCc2ccccc2)cc1	x	-0.6%	u	u	15.0%	-0.1%
COc1cc(C2CC(c3cccs3)=NN2C(=O)CCl)ccc1OC(F)F (stereo not drawn)	x	-1.9%	u	15.8µM*	2.7%	x
COc1ccccc1CNC(=O)c1cc2cccc3c2n1CC(C)S3 (stereo not drawn)	31.6µM*	1.5%	x	x	x	-3.2%
COc1ccc(Cn2c3ccc(OC)cc3c3nc4ccccc4nc32)cc1	-1.0%	u	-10.6%	-6.9%	0.9%	u
CCOc1ccc(C(=O)NC(=S)Nc2ccccc2OC)cc1[N+](=O)[O-]	-1.4%	11.3%	7.08µM*	u	7.5%	0.0%
O=C(NC(=S)Nc1cccnc1Cl)c1ccc(Cl)cc1	x	3.1%	8.91µM*	u	u	x
O=C(/C=C/NNC(=O)c1ccccc1)c1ccccc1	-0.5%	1.1%	7.94µM*	u	13.5%	-1.7%
COCCCN1CN(Cc2ccccc2)CNC1=S	0.9%	-2.1%	11.2µM*	u	10.0%	0.0%
SMILES	ClpP mod	PINK1 modulator	RORgamma inh	Gal4-VP16 FLuc	Sfp inh	Epigenetic derep
Cc1cccc(Cc2c(C)nc3c(C(=O)NCc4ccco4)cnn3c2C)c1	31.6µM*	8.9%[38.3 µM]	30.5%	u	u	1.1%
Cc1cccc(C(=O)NCc2nc(-c3ccccc3NC(=O)C3CCCO3)oc2C)c1 (stereo not drawn)	x	1.4%	x	x	x	x
N#CCCN(Cc1ccccc1)C(=S)Nc1ccccc1	1.8%	2.9%	-41.3%	4.3%	5.8%	0.0%
Cc1nc(/C(=N/O)C(N)=O)cs1	0.6%	1.5%	-14.4%	-1.2%	56.2µM*	1.1%
CC1CCC2C(=O)N(c3ccc(Cc4ccncc4)cc3)C(=O)C2C1 (stereo not drawn)	x	0.8%	11.2µM*	6.31µM*	19.1%	0.0%
CCOc1ccc2nc(N3CCCC(C(=O)NCCc4ccc(SC)cc4)C3)sc2c1 (stereo not drawn)	-1.6%	-1.3%	x	x	x	4.1%
O=C(Nc1nc2ccccc2[nH]1)Nc1ccccc1F	x	1.8%	u	u	2.3%	x
Cc1cc(C)c2nc(C)cc(N/N=C/c3ccc(O)cc3)c2c1	x	-1.6%	u	4.47µM*	u	x
C(=C\c1cccc2ccccc12)/c1nnc(-c2cccs2)o1	28.2µM*	2.0%[38.3 µM]	0.2%	-2.4%	u	-2.3%
CC(C)(C)C(=O)CSc1ncccn1	x	0.6%	-33.8%	1.1%	44.7µM*	3.1%
COc1ccc(Cn2c(O)c(C=Nc3ccc(C)cc3)c3ccccc3c2=O)cc1	143.6%	-1.2%	2.5%	-1.4%	u	1.0%
CCc1ccccc1NC(=S)NCc1ccc2c(c1)OCO2	0.6%	6.3%[38.3 µM]	6.31µM*	11.2µM*	11.0%	0.0%
COc1ccc(C(=O)Nc2cc(S(=O)(=O)c3ccc(Cl)cc3)c(O)c(C)c2C)cc1	46.8%	1.0%	x	x	x	2.2%
CC(=O)c1c(N2CCN(Cc3ccccc3)CC2)nc(=S)n(Cc2ccccc2)c1C	-3.3%	19.5%	-9.5%	u	6.6%	-0.9%
O=C(COC(=O)c1ccccc1O)Nc1cccc(S(=O)(=O)NC2=NCCCCC2)c1	x	2.3%	3.3%	-1.4%	2.0%	0.0%
COc1ccc(/C=N/Nc2nncn2N)cc1Br	15.8µM*	3.7%	16.2%[1.91 µM]	u	-16.2%	x
CN(C)c1ccc(-c2c(C3C4C=CCCC4(C)C(=O)N3Cc3ccccc3)ccc3ccccc23)cc1 (stereo not drawn)	x	x	-0.9%	-0.8%	u	x
COc1ccc(C(=O)NN/C(C)=C/C(=O)C(F)(F)C(F)(F)C(F)(F)F)cc1	3.16µM*	-0.6%	5.62µM*	5.62µM*	5.5%	0.2%

Screening data deposited in PubChem by National Center for Advancing Translational Sciences (NCATS).
